# B1: unnamed (peptide)
# chain: VQPTAAPATPPRHIS
# B2: unnamed (peptide)
# chain: SSSSSPPPLPTRRDH
# Experiments:
# Experiment in all cases: SPOT peptide array binding signal intensity (averaged, normalized) (arbitrary units (background-subtracted, floor 0; scale differs between SH3 domains)); higher = stronger binding of the SH3 domain to the peptide
# [1] = biological target: SpBzz1-D2
# Method in brief: (§1)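 To measure binding, SH3 domains from four yeast species were fused to GST, expressed in E. coli BL21(DE3) and purified on glutathione Sepharose. Each domain was incubated at 10 μg/ml overnight at 4°C on cellulose membranes with synthetic 15-mer peptides whose cysteines were replaced by serines. Anti-GST antibody, an HRP anti-mouse secondary and luminol were used for detection, and images were quantified with Genespotter. Reported binding signal is normalized, background-subtracted spot intensity averaged over replicates, in arbitrary units that differ between domains.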
# [2] = biological target: SpCyk3
# Method in brief: as §1
# [3] = biological target: SpHof1
# Method in brief: as §1
# [4] = biological target: SpHof1-2
# Method in brief: as §1
# [5] = biological target: SpHof1-3
# Method in brief: as §1
# [6] = biological target: SpHse1
# Method in brief: as §1
# [7] = biological target: SpLsb1
# Method in brief: as §1
# [8] = biological target: SpLsb4
# Method in brief: as §1
# [9] = biological target: SpMyo1
# Method in brief: as §1
# [10] = biological target: SpNbp2
# Method in brief: as §1
# [11] = biological target: SpPex13
# Method in brief: as §1
# [12] = biological target: SpRvs167
# Method in brief: as §1
# [13] = biological target: SpSla1-D1-D2
# Method in brief: as §1
# [14] = biological target: SpSla1-D3
# Method in brief: as §1
# [15] = biological target: AgAbp1
# Method in brief: as §1
# [16] = biological target: AgBbc1
# Method in brief: as §1
# [17] = biological target: AgBem1-D1
# Method in brief: as §1
# [18] = biological target: AgBzz1-D1
# Method in brief: as §1
# [19] = biological target: AgBzz1-D2
# Method in brief: as §1
# [20] = biological target: AgCyk3
# Method in brief: as §1
# [21] = biological target: AgFus1
# Method in brief: as §1
# [22] = biological target: AgHof1
# Method in brief: as §1
# [23] = biological target: AgHse1
# Method in brief: as §1
# [24] = biological target: AgLsb1
# Method in brief: as §1
# [25] = biological target: AgLsb4
# Method in brief: as §1
# [26] = biological target: AgMyo5
# Method in brief: as §1
# [27] = biological target: AgNbp2
# Method in brief: as §1
# [28] = biological target: AgRvs167
# Method in brief: as §1
# [29] = biological target: AgSho1
# Method in brief: as §1
# [30] = biological target: AgSla1-D1-D2
# Method in brief: as §1
# [31] = biological target: AgSla1-D3
# Method in brief: as §1
# [32] = biological target: CaAbp1-D1
# Method in brief: as §1
# [33] = biological target: CaAbp1-D2
# Method in brief: as §1
# [34] = biological target: CaBbc1
# Method in brief: as §1
# [35] = biological target: CaBem1-D1
# Method in brief: as §1
# [36] = biological target: CaBzz1-D1
# Method in brief: as §1
# [37] = biological target: CaBzz1-D2
# Method in brief: as §1
# [38] = biological target: CaCyk3
# Method in brief: as §1
# [39] = biological target: CaFus1
# Method in brief: as §1
# [40] = biological target: CaHof1
# Method in brief: as §1
# [41] = biological target: CaHse1
# Method in brief: as §1
# [42] = biological target: CaLsb1
# Method in brief: as §1
# [43] = biological target: CaLsb4
# Method in brief: as §1
# [44] = biological target: CaMyo5
# Method in brief: as §1
# [45] = biological target: CaNbp2
# Method in brief: as §1
# [46] = biological target: CaRvs167
# Method in brief: as §1
# [47] = biological target: CaRvs167-3
# Method in brief: as §1
# [48] = biological target: CaSho1
# Method in brief: as §1
# [49] = biological target: CaSla1-D1-D2
# Method in brief: as §1
# [50] = biological target: CaSla1-D3
# Method in brief: as §1
# [51] = biological target: ScAbp1
# Method in brief: as §1
# [52] = biological target: ScBbc1
# Method in brief: as §1
# [53] = biological target: ScBem1-D1
# Method in brief: as §1
# [54] = biological target: ScBzz1-D1
# Method in brief: as §1
# [55] = biological target: ScBzz1-D2
# Method in brief: as §1
# [56] = biological target: ScCyk3
# Method in brief: as §1
# [57] = biological target: ScFus1
# Method in brief: as §1
# [58] = biological target: ScHof1
# Method in brief: as §1
# [59] = biological target: ScHse1
# Method in brief: as §1
# [60] = biological target: ScLsb1
# Method in brief: as §1
# [61] = biological target: ScLsb2
# Method in brief: as §1
# [62] = biological target: ScLsb3
# Method in brief: as §1
# [63] = biological target: ScLsb4
# Method in brief: as §1
# [64] = biological target: ScMyo3
# Method in brief: as §1
# [65] = biological target: ScMyo5
# Method in brief: as §1
# [66] = biological target: ScNbp2
# Method in brief: as §1
# [67] = biological target: ScPex13
# Method in brief: as §1
# [68] = biological target: ScRvs167
# Method in brief: as §1
# [69] = biological target: ScSho1
# Method in brief: as §1
# [70] = biological target: ScSla1-D1-D2
# Method in brief: as §1
# [71] = biological target: ScSla1-D3
# Method in brief: as §1
# [72] = biological target: SpAbp1-D1
# Method in brief: as §1
# [73] = biological target: SpBbc1
# Method in brief: as §1
# [74] = biological target: SpBzz1-D1
# Method in brief: as §1
binder,measurement,setting,value
B1,SPOT peptide array binding signal intensity,[1],≤ 0
same,SPOT peptide array binding signal intensity,[2],≤ 0
same,SPOT peptide array binding signal intensity,[3],0.5
same,SPOT peptide array binding signal intensity,[4],0.25
same,SPOT peptide array binding signal intensity,[5],15
same,SPOT peptide array binding signal intensity,[6],≤ 0
same,SPOT peptide array binding signal intensity,[7],2
same,SPOT peptide array binding signal intensity,[8],4010
same,SPOT peptide array binding signal intensity,[9],≤ 0
same,SPOT peptide array binding signal intensity,[10],≤ 0
same,SPOT peptide array binding signal intensity,[11],≤ 0
same,SPOT peptide array binding signal intensity,[12],1620
same,SPOT peptide array binding signal intensity,[13],0.5
same,SPOT peptide array binding signal intensity,[14],≤ 0
B2,SPOT peptide array binding signal intensity,[15],≤ 0
same,SPOT peptide array binding signal intensity,[16],364
same,SPOT peptide array binding signal intensity,[17],2
same,SPOT peptide array binding signal intensity,[18],26
same,SPOT peptide array binding signal intensity,[19],19.5
same,SPOT peptide array binding signal intensity,[20],1.5
same,SPOT peptide array binding signal intensity,[21],15.5
same,SPOT peptide array binding signal intensity,[22],59
same,SPOT peptide array binding signal intensity,[23],18.5
same,SPOT peptide array binding signal intensity,[24],180
same,SPOT peptide array binding signal intensity,[25],6800
same,SPOT peptide array binding signal intensity,[26],586
same,SPOT peptide array binding signal intensity,[27],16
same,SPOT peptide array binding signal intensity,[28],627
same,SPOT peptide array binding signal intensity,[29],19
same,SPOT peptide array binding signal intensity,[30],≤ 0
same,SPOT peptide array binding signal intensity,[31],≤ 0
same,SPOT peptide array binding signal intensity,[32],7.5
same,SPOT peptide array binding signal intensity,[33],≤ 0
same,SPOT peptide array binding signal intensity,[34],378
same,SPOT peptide array binding signal intensity,[35],4
same,SPOT peptide array binding signal intensity,[36],139
same,SPOT peptide array binding signal intensity,[37],≤ 0
same,SPOT peptide array binding signal intensity,[38],2
same,SPOT peptide array binding signal intensity,[39],26
same,SPOT peptide array binding signal intensity,[40],24.5
same,SPOT peptide array binding signal intensity,[41],114
same,SPOT peptide array binding signal intensity,[42],19.5
same,SPOT peptide array binding signal intensity,[43],8630
same,SPOT peptide array binding signal intensity,[44],6.5
same,SPOT peptide array binding signal intensity,[45],24.5
same,SPOT peptide array binding signal intensity,[46],1510
same,SPOT peptide array binding signal intensity,[47],7.25
same,SPOT peptide array binding signal intensity,[48],6.5
same,SPOT peptide array binding signal intensity,[49],76
same,SPOT peptide array binding signal intensity,[50],3.25
same,SPOT peptide array binding signal intensity,[51],≤ 0
same,SPOT peptide array binding signal intensity,[52],4
same,SPOT peptide array binding signal intensity,[53],≤ 0
same,SPOT peptide array binding signal intensity,[54],≤ 0
same,SPOT peptide array binding signal intensity,[55],12
same,SPOT peptide array binding signal intensity,[56],1
same,SPOT peptide array binding signal intensity,[57],20
same,SPOT peptide array binding signal intensity,[58],9.75
same,SPOT peptide array binding signal intensity,[59],15
same,SPOT peptide array binding signal intensity,[60],1340
same,SPOT peptide array binding signal intensity,[61],349
same,SPOT peptide array binding signal intensity,[62],5910
same,SPOT peptide array binding signal intensity,[63],7200
same,SPOT peptide array binding signal intensity,[64],460
same,SPOT peptide array binding signal intensity,[65],166
same,SPOT peptide array binding signal intensity,[66],≤ 0
same,SPOT peptide array binding signal intensity,[67],1560
same,SPOT peptide array binding signal intensity,[68],2180
same,SPOT peptide array binding signal intensity,[69],26.5
same,SPOT peptide array binding signal intensity,[70],51
same,SPOT peptide array binding signal intensity,[71],10
same,SPOT peptide array binding signal intensity,[72],22.5
same,SPOT peptide array binding signal intensity,[73],13
same,SPOT peptide array binding signal intensity,[74],406
same,SPOT peptide array binding signal intensity,[1],9.75
same,SPOT peptide array binding signal intensity,[2],2
same,SPOT peptide array binding signal intensity,[3],8.75
same,SPOT peptide array binding signal intensity,[4],54.5
same,SPOT peptide array binding signal intensity,[5],8.75
same,SPOT peptide array binding signal intensity,[6],35
same,SPOT peptide array binding signal intensity,[7],1530
same,SPOT peptide array binding signal intensity,[8],6770
same,SPOT peptide array binding signal intensity,[9],308
same,SPOT peptide array binding signal intensity,[10],6
same,SPOT peptide array binding signal intensity,[11],6.5
same,SPOT peptide array binding signal intensity,[12],2880
same,SPOT peptide array binding signal intensity,[13],11
same,SPOT peptide array binding signal intensity,[14],9.5

# — the supplement of paper PMC4466140
